Sampled rows, rich in hits. Any-hit rate of the full collection: about 21%.
RORgamma inh = qHTS for inhibitors of ROR gamma transcriptional activity. 310,000 compounds, 5.4% hits. Potency, µM (doses to about 53.6 µM), inactives show at the top dose activity change, negative = inhibition, most hits filed as inhibitors. AID 2551, 2010. Nuclear receptor ROR-gamma (Mus musculus), P51450. Drosophila S2 Gal4-RORgamma UAS-luciferase reporter, 20 h; further: potency means the concentration at half of the fitted maximal effect; nearly all actives have a fitted effect of over 60% in size
Target sequence (P51450 whole entry, looked up, the tested form may be a part): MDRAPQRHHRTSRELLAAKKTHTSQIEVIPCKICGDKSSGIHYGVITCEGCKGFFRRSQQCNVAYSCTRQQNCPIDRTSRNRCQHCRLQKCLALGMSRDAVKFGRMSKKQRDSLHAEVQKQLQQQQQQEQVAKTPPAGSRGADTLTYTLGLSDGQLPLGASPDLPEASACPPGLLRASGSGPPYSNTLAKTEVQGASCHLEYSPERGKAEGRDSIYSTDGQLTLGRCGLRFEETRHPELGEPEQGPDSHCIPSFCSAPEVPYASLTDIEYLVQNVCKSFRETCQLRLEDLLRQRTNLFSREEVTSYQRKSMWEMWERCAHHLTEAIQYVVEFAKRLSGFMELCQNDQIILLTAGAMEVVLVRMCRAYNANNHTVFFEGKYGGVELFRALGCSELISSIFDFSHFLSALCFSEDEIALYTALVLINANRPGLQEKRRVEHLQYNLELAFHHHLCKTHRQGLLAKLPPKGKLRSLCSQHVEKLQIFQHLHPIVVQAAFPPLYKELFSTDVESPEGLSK
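Stably transfected Drosophila Schneider cells are the test system, with ROR gamma fused to Gal4 and luciferase under UAS control; luminescence is read after 20 hr of 700 uM copper sulfate induction at ambient temperature.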
TDP1 cell CPT = qHTS for Inhibitors of human tyrosyl-DNA phosphodiesterase 1 (TDP1): qHTS in cells in presence of CPT | Potency, µM (titrated, usually from 46.2 µM), inactives show at the highest dose activity change, negative = growth inhibition, hits mostly inhibitors | chicken DT40 Tdp1-/-;hTDP1 cells + 20 nM CPT, ATP luminescence, 48 h | 420,000 compounds, 12% hits; further: potency means the concentration at half of the fitted maximal effect; nearly all actives have a fitted effect of over 55% in size
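Chicken DT40 Tdp1-/- cells complemented with human TDP1, 400 cells/well, exposed to compounds plus 20 nM camptothecin for at least 48 h at 37 C; viability read as ATP content by CellTiter-Glo luminescence.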
ELG1 DNA repair = qHTS screen for small molecules that inhibit ELG1-dependent DNA repair in human embryonic kidney (HEK293T) cells expressing luciferase-tagged ELG1; AID 504467, 2011; 330,000 compounds, 2.3% hits; HEK293T ELG1-luciferase reporter, luminescence, 16 h; DNA damage induced by 5-fluorouridine; Potency, µM (series often up to 46.1 µM), for the others: at the highest dose activity change, negative = inhibition, usual class: inhibitors; further: potency means the concentration at half of the fitted maximal effect; nearly all actives have a fitted effect of over 55% in size
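Reporter activity after DNA damage by 5-fluorouridine is monitored. Compound-treated cells incubate 16 hr at 37 °C, then ONE-Glo is added for 30 min before luminescence reading.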
IL-1B inflam inh = qHTS for Inhibitors of Inflammasome Signaling: IL-1-beta AlphaLISA Primary Screen; THP-1 LPS/ATP IL-1B secretion, AlphaLISA, 16 h; hits give low values; activity change, % at 57.5 µM; 360,000 compounds, 4.7% hits; AID 743279, 2014; in the data active means activity change below about -50%; inconclusive means mostly about -30% to -49%
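THP-1 cells pretreated 1 hr with compounds (up to 57.5 uM final), then stimulated with LPS (250 ng/mL final) plus ATP (1.25 mM final); secreted IL-1B measured by AlphaLISA after 16 hr, decreased signal indicating inhibition.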
DT40 TDP1 no CPT = qHTS for Inhibitors of human tyrosyl-DNA phosphodiesterase 1 (TDP1): qHTS in cells in absence of CPT. Potency, µM (titrated, usually from 46.2 µM), for inactives: top-dose activity change, negative = growth inhibition, hits mostly inhibitors. DT40 Tdp1-/- hTDP1 cells, no CPT, ATP luminescence, 48 h. 420,000 compounds, 15% hits; further: potency means the concentration at half of the fitted maximal effect; nearly all actives have a fitted effect of over 55% in size
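Seeded 400 DT40-hTDP1 cells/well (vehicle DMSO, no 20 nM CPT); pinned compounds; ≥48 hr at 37 °C; CellTiter-Glo luminescence as viability measure.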
VP16 counter = VP16 counterscreen qHTS for inhibitors of ROR gamma transcriptional activity | 310,000 compounds, 3.5% hits | Drosophila S2 Gal4-VP16 UAS-luciferase, luminescence, 20 h | Potency, µM (titrated, usually from 53.6 µM), without a hit: at the highest dose activity, negative = inhibition, hits mostly inhibitors;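 further: Gal4-VP16 expression switched on by copper sulfate through the metallothionein promoter; potency means the concentration at half of the fitted maximal effect; nearly all actives have a fitted effect of over 50% in size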
An asterisk follows results filed as active; ? = inconclusive; . = not tested or not shown; [ ] = another dose, or the depositor's remark. Unless noted, the call rests on the fitted dose curve; in most records, active means well fitted curve in the direction sought with a large enough effect; inconclusive means small, poorly fitted or top-dose-only effect, or another doubt; inactive means no such curve, though single readings can be large; an effect the other way counts as inactive or inconclusive. On the % scale 0 is the no-effect control and ±100 the full control effect.

SMILES	RORgamma inh	TDP1 cell CPT	ELG1 DNA repair	IL-1B inflam inh	DT40 TDP1 no CPT	VP16 counter
CC(OC(=O)c1cccc(-n2cnnn2)c1)C(=O)c1ccccc1 (configuration not stated)	.	10%	?	11	-2%	.
CCOc1ccc(CSC(=N)N)cc1Cl	-12%	15µM*	8%	-52*	12µM*	-10%
O=C(CSC1=NCCS1)Nc1ccccc1F	-7%	-25%	6%	2	?	?
CCCNC(=O)Cn1sc2nc(C)cc(C)c2c1=O	?	3.7µM*	24%	?	4.1µM*	?
CCOC(=O)c1sc2nc(C)cc(C)c2c1N	2%[0.365 µM]	0%	?	0	-12%	.
CCN(CC)C(=S)SCC(=O)c1ccc(F)cc1	?	2.9µM*	?	9	4.1µM*	-10%
Cc1ccc(NC(=O)c2ccc(S(=O)(=O)N3CCOCC3)cc2)cc1	5%	10%	?	-7	-5%	-1%
S=c1[nH]nc(Cc2ccc(Cl)cc2)n1-c1ccc2c(c1)OCCO2	2.8µM*	-28%	3%	13	?	-21%
COc1ccc(CCNC(=O)c2cc3c(=O)[nH]c4ccc(C)cc4c3s2)cc1OC	.	13µM*	.	.	12µM*	.
CC(=O)N1CCC2(CC1)CCN(c1ccccn1)CC2	8%	0%	.	.	-26%	28%
COc1ccc(S(=O)(=O)N/N=C(/C)c2ccc(Cl)cc2)cc1	15%	8%	1%	-5	-1%	-5%
O=C(Nc1c(F)cccc1F)c1ccc(-n2cncn2)nc1	1%	1%	3%	-9	3%	2%
CC1(C)CC(NC(=O)c2cccc(Cl)c2)CC(C)(C)N1	-26%	3%	-20%	-17	-7%	-9%
CCOCCn1ccc2c(OCC(=O)Nc3ccc(OC)cc3OC)cccc2c1=O	.	-23%	?	0	?	.
Cn1nnnc1SCCNCc1cc(Br)ccc1OCc1ccccc1Cl	.	23µM*	.	.	16µM*	.
CSc1ncc(Cl)c(C(=O)Nc2c(C(=O)c3ccc(C)cc3)oc3ccccc23)n1	.	6%	.	.	29%	.
Cn1c(=O)cc(SCC(=O)N2CCN(c3ccccn3)CC2)c2ccccc21	-2%	?	-25%	-50*	?	-12%
COC(=O)c1ccc(COc2ccccc2/C=C(\C#N)C(=O)Nc2ccc(C)cc2)cc1	4%[10 µM]	6.5µM*	?	12	5.2µM*	-23%
COc1cccc(-n2nnnc2SCC(=O)Nc2ccccc2OC)c1	4%	-18%	0%	-7	-14%	2%
CC1=C(C(=O)N(C)C)CC(CC(=O)NC2CCCC2)C(=O)N1Cc1ccccc1 (configuration not stated)	.	2%	.	25	3%	.
CC(C)Oc1ccc(C(=O)OC(C)C(=O)Nc2nc(-c3cccc([N+](=O)[O-])c3)cs2)cc1 (configuration not stated)	-3%	16µM*	16µM*	-3	26µM*	8%
CCOc1cc(/C=C/C(=O)NCCc2ccc(S(N)(=O)=O)cc2)ccc1OCC(C)C	6%	13µM*	?	-9	8.2µM*	21%
CCCC[C@@H](NC(=O)[C@@H](Cc1cn(C(=O)OC)c2ccccc12)NC(=O)[C@H](CC(C)(C)C)NC(=O)N1[C@H](C)CCC[C@@H]1C)C(=O)O	-1%	.	.	.	.	8%
O=C(N/N=C/c1cccs1)c1cc(C2CC2)nc2ccccc12	10µM*	3.7µM*	-7%	58	2.9µM*	18µM*
O=C(c1cc([N+](=O)[O-])ccc1Cl)N1CCN(c2ccccc2)CC1	17%	22%	21%	-8	-18%	-3%
SMILES	RORgamma inh	TDP1 cell CPT	ELG1 DNA repair	IL-1B inflam inh	DT40 TDP1 no CPT	VP16 counter
CCNC(=S)NNC(=O)c1cc(C)on1	18µM*	-6%	-7%	8	-18%	-10%
Cc1nc(N2CCC(C(N)=O)CC2)c2c(-c3cccs3)csc2n1	18%	?	?	23	21µM*	0%[10 µM]
O=C(Nc1cccnc1)c1cc(-c2ccco2)on1	16%	9.2µM*	-1%	-12	?	-6%
CC(=O)N1CCN(c2nnc(-c3ccccc3)c3ccccc23)CC1	14%	-11%	0%	0	3%	2%
NC(=S)N/N=C/c1ccc(-c2ccc(SC(F)F)cc2)o1	0.5µM*	3.7µM*	?	-30	5.2µM*	1.1µM*
COCCCNC(=O)Nc1ccc(F)cc1F	-24%	2%	18%	23	-10%	5%
OC[C@@H]1CN(Cc2ccccc2)C[C@H](n2cnc3c(N4CCOCC4)ncnc32)O1	.	-7%	.	-4	-6%	.
COc1ccc(-c2cc(C)no2)cc1S(=O)(=O)N1CCOc2ccc(Cl)cc21	-6%	?	2%	31	?	-9%
Cc1c(C(=O)NCc2ccc3c(c2)OCO3)oc2ccc(S(=O)(=O)N3CCC(C)CC3)cc12	6%	15µM*	8.2µM*	78	15µM*	3%
COC(=O)C1=C(C)N(CC2CC2)C(=NCc2cc(OC)c(OC)c(OC)c2)N[C@H]1c1ccccc1	-3%	?	-6%	-1	23µM*	0%
CC(=O)Oc1ccccc1/C=C/c1nc2ccccc2c(=O)o1	8.9µM*	-16%	-15%	14	?	10µM*
Cc1cc(C)c(C#N)c(SCC(=O)c2cccs2)n1	38%	-23%	?	-98*	?	-5%
COc1cccc(-n2c(-c3ccccc3)c[nH]c2=S)c1	11µM*	?	-12%	9	?	10µM*
Cc1nc2ccc(NC(=O)Cc3ccsc3)cc2s1	9%	16µM*	?	10	13µM*	10%
COc1cccc(OCCNC(=O)Nc2cc(F)c(F)cc2Cl)c1	-19%	13%	2%	-1	0%	-11%
